Screen size: about 260,000 compounds; about 1,500 (0.58%) were called active. About 5% were inconclusive and are not listed.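 Rule for the calls: active = inhibition above a set limit at one or more doses, reproduced on every date tested; inconclusive = results disagree between test dates, or hit never tested in dose response; inactive = the rest.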 Only a sample is shown. Potency and affinity values are given separately.
Each molecule was assayed against Virion infectivity factor (Human immunodeficiency virus type 1 group M subtype B (isolate BH10)) + Virion infectivity factor (Human immunodeficiency virus type 1 group M subtype B (isolate BRU/LAI)) + Virion infectivity factor (Human immunodeficiency virus type 1 group M subtype B (isolate PCV12)) + Virion infectivity factor (Human immunodeficiency virus type 1 group M subtype B (isolate HXB2)) + DNA dC->dU-editing enzyme APOBEC-3G (Homo sapiens) (UniProt P69720+P69721+P69722+P69723+Q9HC16) (assay: HIV-1 Vif–A3G interaction blockers – biochemical, TR-FRET, GST-Vif 1-94, biotin-A3G peptide, dose response retest, primary screen (AID 1117319;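 note: Vif residues 1-94 fused to GST binding biotinylated APOBEC3G peptide 110-148; 0% = full assay without inhibitor and 100% = GST in place of GST-Vif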)). Settings: TR-FRET GST-Vif / biotin-A3G peptide binding; hits give high values.

inhibition, inactive:
Cc1nc(CC(=O)Nc2nccs2)cs1 -1.06%, COC(=O)C1=C(C(=O)OC)[C@@H]2Nc3ccccc3[C@@]23C[C@@H](C(=O)OC)N=C3N1 0.57%, CN(CC(=O)Nc1ccccc1N1CCOCC1)S(=O)(=O)c1ccc(F)cc1 4.33%, O=C(c1ccc(Cl)cc1)c1cnc(-c2ccc(Cl)cc2)s1 -4.73%, O=C(CCCCl)Nc1c2c(nn1-c1ccccc1)CSC2 -3.73%, Cc1cc2nc(C3CCN(Cc4nnnn4Cc4cccs4)CC3)[nH]c2cc1C 1.05%, COC(=O)C1CC(c2ccccc2)N(c2ccccc2)O1 (stereo not drawn) -1.63%, CS(=O)(=O)N1CCCC(C(=O)NCCN2CCC(Cc3ccccc3)CC2)C1 (stereo not drawn) -4.71%, CS(=O)(=O)N1CCCC(C(=O)NCCCN2CCN(Cc3ccccc3)CC2)C1 (stereo not drawn) 8.72%, COc1ccccc1/C=C/C(=O)OCC(=O)Nc1ccccc1Sc1ccccc1 -5.26%, Cc1cc(C(=O)N(C)Cc2c(F)cccc2Cl)c2ccccc2n1 -2.57%, Cc1ccc(S(=O)(=O)CCC(=O)OCc2cc(C)ccc2C)cc1 4.12%, Cc1cc(C(=O)CSc2ncccn2)c(C)n1Cc1ccco1 -2.83%, CCn1c(C)cc(C(=O)CSc2nnc(-c3ccco3)o2)c1C 6.55%, COc1cccc(/C=C/C(=O)OCC(=O)Nc2cc(S(=O)(=O)N3CCOCC3)ccc2C)c1 -9.36%, CCN(CC(=O)NCc1cccs1)C(=O)c1ccc(S(=O)(=O)Nc2ccccc2Cl)cc1 1.56%, CC(=O)Nc1cccc(NC(=O)COc2ccccc2C)c1 -7.35%, Cc1noc(C)c1COc1cccc(C(=O)N(C)Cc2cccs2)c1 -1.46%, CC1(C)CC(=O)C(N=Nc2ccc(OC(F)F)cc2)=C(O)C1 12.4%, COc1ccc2c(c1O)C(=O)c1ccccc1C2=O 23.1%, Cc1cccc(NC(=O)c2ccc(C)c(S(=O)(=O)N3CCCCC3)c2)n1 2.93%, Cc1ccccc1NC(=O)COC(=O)c1cc(=O)c2ccccc2o1 -5.37%, CC(=O)Nc1ccc(N=Cc2ccc(OCc3ccccc3)cc2)cc1 21.2%, COc1ccc(/C=N/N=C/c2ccc(OC)c(O)c2)cc1O -4.01%, Oc1ccc(/C=N/N=C/c2ccc(O)cc2)cc1 4.98%, NC(N)=N/N=C/c1ccc(OCc2ccccc2)cc1 -2.74%, Oc1ccc(/C=N/N(c2ccccc2)c2ccccc2)cc1O 26.2%, O=Cc1ccc(O)c(O)c1 0.2%, Cc1nc(SC(C)C(=O)c2c(N)n(C)c(=O)n(C)c2=O)c2c(C)c(C)sc2n1 (stereo not drawn) -0.67%, CCOc1ccc(NC(=O)C(C)Sc2nnnn2C)cc1 (stereo not drawn) 0.56%, COc1cccc(NC(=O)CN(C)C(=O)CN2C(=O)NC(C)(c3ccc4ccccc4c3)C2=O)c1 (stereo not drawn) 9.34%, Cc1ccc(C)c(NS(=O)(=O)c2ccc(OCC(=O)N3CCCC3)cc2)c1 1.52%, CS(=O)(=O)c1ccc(C(=O)OCC(=O)NC(=O)Cc2ccccc2)cc1 -0.73%, COc1ccc(-n2c(SCC(C)=O)nc3sc(C)c(C)c3c2=O)cc1 -12.1%, CC(C)(C)c1c(Cl)c(O)c(-c2ccccc2)c(=O)n1-c1ccccc1 11.4%, CCN(c1ccccc1)S(=O)(=O)c1ccc2c(c1)N(C(C)=O)CCS2 -1.04%, COc1ccccc1-c1nn(-c2ccccc2)cc1C(=O)NCC(c1ccco1)N1CCCC1 (stereo not drawn) 1.07%, CCOC(=O)N1CCN(S(=O)(=O)c2ccc(OC)c(Cl)c2Cl)CC1 3.84%, Fc1ccc2c(c1)c1n[nH]c(=S)nc1n2CCc1ccccc1 0.89%, O=C1C=C(Nc2ccccc2)C(=O)c2ccccc21 1.37%, O=C(Nc1ccc2c(c1)C(=O)c1ccccc1-2)c1ccccc1 4.11%, NC(Cc1ccc2nonc2c1)C(=O)O (stereo not drawn) 17.1%, O=C(c1ccccc1)N(Nc1ccccc1)c1ccccc1 11.5%, CC(C)C(=O)NN(C(=O)c1ccccc1)c1ccccc1 -2.08%, COc1ccc2cc(C#N)c(Nc3cccc(F)c3)nc2c1 -0.27%, S=c1[nH]nc(NC2CCCCC2)s1 2.41%, CCOc1cc(C2Nc3ccccc3C(=O)N2c2ccccc2)ccc1O (stereo not drawn) 24.7%, COc1cc(C2Nc3ccccc3C(=O)N2c2ccccc2OC)ccc1O (stereo not drawn) -3.51%, CCCCOC(=O)c1cccc(NC(=O)CCC(=O)O)c1 -3.12%, NC(=O)c1ncc(C(F)(F)F)cc1Oc1cccnc1 -3.05%, CCN(C(=O)COC(=O)CNC(=O)c1ccc2ccccc2c1)C1CCS(=O)(=O)C1 (stereo not drawn) 11.8%, CCc1ccc(NC(=O)C2CCN(S(C)(=O)=O)CC2)cc1 -4.22%, Cc1ccc(NC(=O)C2CC3CCC2C3)c(Br)c1 (stereo not drawn) -0.68%, COc1ccc(NC(=O)C(NC(C)=O)C(=O)NCc2ccccc2OC)cc1 (stereo not drawn) 19.8%, Oc1cccc2cc3cccc(O)c3c(O)c12 -5.93%, COc1cc2cccc(OC)c(=O)c2c(O)c1OC 4.6%, CCOC(=O)c1sc(NC(=O)Nc2ccc(F)cc2)nc1C 24.7%, Nc1ccc(N2CCCCC2)c(Cl)c1 19.8%, Clc1ccccc1CN1CCN(c2ncccn2)CC1 -5.95%, CC1CCC2(CC1)NC(=O)N(CC(=O)NCc1ccc(Cl)cc1)C2=O (stereo not drawn) -14%, O=C(CNC(=O)c1ccc(Br)cc1)N/N=C/c1ccc[nH]1 -7.5%, Cc1nc2ccccc2c(-c2ccccc2)c1CC(=O)O -8.12%, Cc1nc2ccccc2n1CC(=O)c1ccccc1 6.29%

Reference: PubChem BioAssay AID1117319 (Southern Research Institute, 2015)
